Assay outcomes as filed in PubChem BioAssay.
In the library only some 3.6% were active in any assay of this set; here they are far more common.
Nrf2 ARE act – Nrf2 pathway activation | 0.31% of 410,000 active | AID 624171 | AREc32 ARE-luciferase reporter (MCF7-derived line), luminescence, 24 h | Potency, µM (highest dose often 46.1 µM), inactives show top-dose activation, hits mostly activators; note: % of control where 0% means no effect; nearly all actives have a fitted effect of over 65% in size
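AREc32 cells carrying an ARE-driven firefly luciferase, 1000 cells/well in OPTI-MEM with 5% FBS, dosed after overnight attachment and incubated 24 hr at 37 deg C. Steady-Glo luminescence read after 30 min at RT.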
Nrf2 inh – inhibitors of Nrf2 signaling. AID 504444. A549 ARE-Fluc reporter, luciferase luminescence, 18-24 h. 2.1% of 360,000 active. Potency, µM (highest dose often 46 µM), inactives show top-dose activity change, negative = inhibition, most hits filed as inhibitors; note: % is set by controls: 0 for no effect and ±100 for the full control effect; nearly all actives have a fitted effect of over 60% in size
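In this cell-based qHTS, ARE-driven firefly luciferase in A549 cells reports Nrf2 activity; the luminescent signal after BugLite lysis is the measured value, with a prior CellTiter-Fluor read for cell health.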
TGFb SMAD3 inh – inhibitors of TGF-b signaling; HepG2 CAGA-GFP TGF-b/SMAD3 reporter, GFP fluorescence, 18 h; TGF-beta stimulated, 500 pg/mL final; Potency, µM (doses to about 46.1 µM), inactives show top-dose activity, negative = inhibition, hits mostly inhibitors; 1.2% of 410,000 active; AID 588855; note: % is set by controls: 0 for no effect and ±100 for the full control effect; nearly all actives have a fitted effect of over 65% in size
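Cell-based qHTS in HEPG2 carrying a CAGA-GFP Smad reporter; compounds added before 500 pg/mL final TGF-beta, 18 h incubation at 37 degrees C, GFP fluorescence quantified per cell by imaging cytometry.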
A549 viability – kills or reduces viability of A549 cells in Nrf2 counter-screen; Potency, µM (top dose mostly 46 µM), for the others: at the top dose activity change, negative = cytotoxicity, hits mostly inhibitors; A549 ARE-Fluc cells, CellTiter-Fluor viability, 18-24 h; 0.16% of 390,000 active; note: % is set by controls: 0 for no effect and ±100 for the full control effect
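A549 ARE_Fluc cells in 5% FBS OPTI-MEM were exposed to compounds in concentration-response for 18-24 h at 37 deg C. Viability was read by CellTiter-Fluor fluorescence (Ex 405/Em 525) after 30 min, before the luciferase read.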
HepG2 tox – HepG2 cytotoxicity, counter-screen for TGF-b inhibitors. HepG2 CAGA-GFP viability, ATP luminescence, 18 h. 0.76% of 410,000 active. Potency, µM (doses to about 46.1 µM), inactives show at the top dose activity change, negative = cytotoxicity, most hits filed as cytotoxic
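CellTiter-Glo luminescence gave cytotoxicity after 18 hours at 37 degrees C. The cells were HepG2 CAGA-GFP in 1% FBS DMEM, stimulated with 500 pg/mL TGF-beta after compound addition. %Activity was normalised to no-cell wells (complete cell-killing) and DMSO (no toxicity), and curves were fitted and classified.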
Starred values were filed as active, the others as inactive; ! = repeats disagree; [ ] = remark or other dose. Calls come from the whole dose curve; as a rule, active = well fitted curve in the direction sought with a large enough effect; inconclusive = small, poorly fitted or top-dose-only effect, or another doubt; inactive = no such curve, though single readings can be large; an effect the other way counts as inactive or inconclusive. Potency is the fitted concentration of half-maximal effect.

Results for C[C@H](O)[C@@H](C(=O)N1CCN(C(=O)OC(C)(C)C)CC1)n1cc(CCCCNC(=O)OC(C)(C)C)nn1 ?
Nrf2 ARE act: 0%; Nrf2 inh: 0%; TGFb SMAD3 inh: 4%; A549 viability: -4%; HepG2 tox: 2%

What do the screens show for `CC1CC(C)CN(c2ccc(-n3cnnn3)cc2[N+](=O)[O-])C1` (centres undefined)?
Nrf2 ARE act: 0%; Nrf2 inh: 10%; TGFb SMAD3 inh: inconclusive; A549 viability: -3%; HepG2 tox: -45%

Results for CCc1ccc(-c2ccc(SCc3ccccn3)nn2)cc1 ?
Nrf2 ARE act: 4%; Nrf2 inh: 8%; TGFb SMAD3 inh: 4%; A549 viability: 0%; HepG2 tox: -24%

How did CCCCOc1ccc(S(=O)(=O)n2c(C)nc3ccccc32)cc1 do in these assays?
Nrf2 ARE act: 0%; Nrf2 inh: 7.3µM*; TGFb SMAD3 inh: -19%; A549 viability: -18%; HepG2 tox: -14%

How did CCN(CC)S(=O)(=O)c1ccc(NC2CCCc3ccccc32)nc1 (centres undefined) do in these assays?
Nrf2 ARE act: 1%; Nrf2 inh: 15µM*; TGFb SMAD3 inh: -11%; A549 viability: -13%; HepG2 tox: -36%

Results for COc1ccc(OC2C(=O)N(Cc3ccc4c(c3)OCO4)C2c2cccs2)cc1 (centres undefined) ?
Nrf2 ARE act: 2%; Nrf2 inh: 13µM*; TGFb SMAD3 inh: inconclusive; A549 viability: -26%; HepG2 tox: -27%

Results for CSc1ccc(NC(=O)C2(C)CCN2C(=O)c2ccccc2CCc2ccccc2)cc1 (centres undefined) ?
Nrf2 ARE act: 5%; TGFb SMAD3 inh: 8%; HepG2 tox: 5%

Results for O=[N+]([O-])c1cccc(-c2nc3ccc([N+](=O)[O-])cc3[nH]2)c1 ?
Nrf2 ARE act: 7%; Nrf2 inh: -23%; TGFb SMAD3 inh: inconclusive; A549 viability: 0%; HepG2 tox: -11%

How did COC(=O)N/N=C(\C)c1ccc(-n2ccnc2)cc1 do in these assays?
Nrf2 ARE act: 2%; Nrf2 inh: 18%; TGFb SMAD3 inh: -14%; A549 viability: -3%; HepG2 tox: 2%

How did Cc1cccc2sc(N(Cc3cccnc3)C(=O)C3CCCCC3)nc12 do in these assays?
Nrf2 ARE act: 1%; TGFb SMAD3 inh: 10µM*; A549 viability: 0%; HepG2 tox: -41%

Results for CCCCOc1cc(NCc2ccccc2)c2ncn(C(C)C)c2c1 ?
Nrf2 ARE act: -1%; Nrf2 inh: inconclusive; TGFb SMAD3 inh: 18µM*; A549 viability: inconclusive; HepG2 tox: -54%

What do the screens show for `O=C(Nc1ccccc1)NN(C(=O)CCl)c1ccccc1`?
Nrf2 ARE act: inconclusive; Nrf2 inh: 21µM*; TGFb SMAD3 inh: inconclusive; A549 viability: inconclusive; HepG2 tox: -150%

How did COc1nc(N(C)S(=O)(=O)c2ccc(C)cc2)nc(C)c1Br do in these assays?
Nrf2 ARE act: -1%; Nrf2 inh: 4.1µM*; TGFb SMAD3 inh: 4%; A549 viability: 8%; HepG2 tox: 4%

Results for C#CCOC(=O)Nc1cccn(Cc2c(Cl)cccc2Cl)c1=O ?
Nrf2 ARE act: 2%; Nrf2 inh: inconclusive; TGFb SMAD3 inh: inconclusive; A549 viability: -16%; HepG2 tox: -21%

Results for CCOC(=O)C(CC)(CC)C(=O)/C=C/c1cccc(Br)c1 ?
Nrf2 ARE act: -2%; Nrf2 inh: -21%; TGFb SMAD3 inh: 14µM*; A549 viability: -2%; HepG2 tox: -116%

What do the screens show for `CCc1ccc(-n2nc(C)c3c(C)cc(=O)n(CC(=O)N(CC)Cc4ccccc4)c32)cc1`?
Nrf2 ARE act: 4%; Nrf2 inh: 10%; TGFb SMAD3 inh: 3%; A549 viability: 1%; HepG2 tox: -5%

What do the screens show for `CCOc1ccc(-c2noc(CSc3nnc(Cc4ccccc4)n3-c3cccc(C)c3)n2)cc1`?
Nrf2 ARE act: 0%; Nrf2 inh: 26µM*; TGFb SMAD3 inh: inconclusive; A549 viability: inconclusive; HepG2 tox: -17%

Results for C[C@H]1CN([C@@H](C)CO)C(=O)c2cc(NC(=O)Cc3ccccc3)ccc2O[C@H]1CN(C)Cc1ccccc1 ?
Nrf2 ARE act: 0%; Nrf2 inh: -3%; TGFb SMAD3 inh: -8%; A549 viability: 1%; HepG2 tox: -5%

How did O=S(=O)(Nc1ccc(F)cc1Cl)c1ccc(-c2cnc(C3CC3)o2)cc1 do in these assays?
Nrf2 ARE act: 0%; Nrf2 inh: -9%; TGFb SMAD3 inh: 14µM*; A549 viability: -9%; HepG2 tox: -54%

How did COc1ccc(C(=O)Nc2ccccc2C(=O)N/N=C/c2ccccn2)cc1OC do in these assays?
Nrf2 ARE act: 7%; Nrf2 inh: 9.2µM*; TGFb SMAD3 inh: inconclusive; A549 viability: -13%; HepG2 tox: -18%

What do the screens show for `CCn1c2ccccc2c2cc(/C=C(/C#N)C(N)=S)ccc21`?
Nrf2 ARE act: 7%; Nrf2 inh: -12%; TGFb SMAD3 inh: 4µM*; A549 viability: -3%; HepG2 tox: -57%

How did CCc1ccccc1NC(=O)CN1CCN(C(=O)CNC(=O)Cc2cccc3ccccc23)CC1 do in these assays?
Nrf2 ARE act: 0%; Nrf2 inh: 15µM*; TGFb SMAD3 inh: inconclusive; A549 viability: -5%; HepG2 tox: -17%

What do the screens show for `CCOC(=O)c1ccc(N2C(=O)c3[nH]nc(-c4ccc(OCC)cc4)c3C2c2cccs2)cc1` (centres undefined)?
Nrf2 ARE act: 5%; Nrf2 inh: 18µM*; TGFb SMAD3 inh: inconclusive; A549 viability: -21%; HepG2 tox: -20%

How did N#CC(=C1C=CC(=NO)C(Cl)=C1)c1ccccc1 do in these assays?
Nrf2 ARE act: inconclusive; TGFb SMAD3 inh: 11µM*; HepG2 tox: -62%

What do the screens show for `COC(=O)c1sccc1NC(=O)c1cccc(F)c1`?
Nrf2 ARE act: 10µM*; Nrf2 inh: 7%; TGFb SMAD3 inh: -13%; A549 viability: -6%; HepG2 tox: -36%

Results for COc1cc(OC)cc(C(=O)Nc2ccc(-c3nc4ccccc4o3)cc2)c1 ?
Nrf2 ARE act: 5%; Nrf2 inh: -10%; TGFb SMAD3 inh: -2%; A549 viability: -14%; HepG2 tox: -28%
